From PubChem BioAssay AID492998 (Southern Research Specialized Biocontainment Screening …, 2010)
In all, about 2,300 compounds went through this assay and about 550 (24%) were called active. These entries were drawn from the full list. Measured potencies and affinities stand elsewhere. Values without a mark were called inactive. The rule behind the calls is not given here.

test: Vero E6 cell cytotoxicity, dose response, cytotoxicity control for non-replicating M. tuberculosis project, secondary assay (AID 492998); settings: series mostly up to 20 µM; viability: at the top concentration;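 note: 100% = vehicle-treated cells and 0% = background wells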

SMILES | viability [%]
O=C(OCCCOC(=O)c1ccc([N+](=O)[O-])o1)c1ccc([N+](=O)[O-])o1 | 99.5
Cc1ccc(C(=O)O/N=C(\N)c2cccc([N+](=O)[O-])c2)cc1 | 88.5
CCOC(=O)C1CCN(CCCSc2ccc(Cl)cc2)CC1 | 98.9
Cc1ccc(NC(=O)C2=C(c3ccccc3)S(=O)(=O)CCS2(=O)=O)cc1 | 94.5
C/C(=N\NC(=O)c1cc([N+](=O)[O-])cc([N+](=O)[O-])c1)c1ccco1 | 97
C/C(=N\NC(=O)COc1ccc(C)cc1Br)c1cc([N+](=O)[O-])cs1 | 84.7
O=C(CCN1CCC(c2ccccc2)C1)c1ccccc1 (stereo unspecified) | 97.1
COC(=O)COc1ccc2c(-c3cccc([N+](=O)[O-])c3)cc(=O)oc2c1 | 99.4
CCOC(=O)c1c(NC(=O)COC(=O)c2ccccn2)sc2c1CCC2 | 97.1
COc1ccc(-c2nnn(CC(=O)OC3CCCCC3)n2)cc1OC | 92.8
COc1ccc2c(c1)sc(=N)n2C | 83.1
CCOC(=O)C(C)Oc1cc(Cl)c(C=O)cc1OC (stereo unspecified) | 101
CC1=NN(c2ccccc2)C(=O)C1C(=O)c1ccccc1 (stereo unspecified) | 107
O=C(OCc1nc2ccccc2s1)c1ccc(Br)o1 | 98
COc1ccc(N=Cc2nc(-c3ccccc3)oc2OC(C)=O)cc1 | 99.7
Cc1ccc(NC(=O)COC(=O)C(NS(=O)(=O)c2ccc(Cl)cc2)C(C)O)cc1C (stereo unspecified) | 98.9

SMILES | viability [%]
O=C(Nc1nnc(-c2ccccc2Cl)o1)c1ccco1 | 109
Cc1ccc(-c2nnc(Cc3ccc([N+](=O)[O-])cc3)o2)cc1 | 104
O=C(Nc1nnc(-c2ccc(Br)cc2)o1)c1ccco1 | 79.3
O=C(Nc1nnc(-c2ccc(Br)cc2)o1)C1=COCCO1 | 92.6
Cc1ccc(C)c(-c2nnc(NC(=O)COc3ccccc3)o2)c1 | 71.6
O=C(Nc1nnc(-c2cc(Cl)ccc2Cl)o1)C1=COCCO1 | 95.4
C/C(CC(=O)Nc1ccc(C)c(Cl)c1)=N\NC(=O)c1ccco1 | 84.7
CCc1nnc(NC(=O)CN2CCN(c3ccccc3F)CC2)s1 | 111
CC(C)[C@H]1CN=C2N(C[C@H](C)NC(=O)CCC3CCCCC3)[C@H](Cc3ccc(O)cc3)CN21 | 93.5
COc1ccc(C2=Nc3ccccc3OC2)cc1 | 96.1
O=C(OCC#CCSc1nnc(-c2ccccc2)o1)c1ccco1 | 97.8
Cc1ccnc(NC(=O)COc2ccc3c(c2)CCC3)c1 | 104
COCCCNC(=O)COC(=O)c1ccc(-c2nc3ccccc3s2)s1 | 95
COc1ccc(C(C)=O)cc1COC(=O)c1ccc2ccccc2n1 | 106
CC1Cc2ccccc2N1C(=O)COC(=O)c1ccc(Cl)nc1 (stereo unspecified) | 102
